# Measurements: PubChem BioAssay (EPA / NIEHS)
# Results filed as inconclusive are left out. Calls of active or inactive are those of the source. The calls were made as follows: active = hit-call score of the fitted dose curve at least 0.9, where 1 is the maximum; inconclusive = response in the unintended direction; inactive = score below 0.9.
# Molecular target: Androgen Receptor/SRC-1 Co-activator, AR (gene 367) (UniProt P10275)
# Experiment: OT_AR_ARSRC1_0480: Odyssey Thera (OT) 8-hour HEK293T Protein-Complementation Assay for Androgen Receptor/SRC-1 Co-activator (AID 2283354);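 also: hits raise the complementation signal above DMSO so AC50 marks enhancers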
# Protocol: OT_AR_ARSRC1_0480 is a cell-based, single-readout assay that uses HEK293T, a human kidney cell line, with measurements taken at 8 hours after chemical dosing in a 384-well plate.OT_AR_ARSRC1_0480 is one of one assay component(s) measured or calculated from the OT_AR_ARSRC1_0480 assay. It is designed to make measurements of protein fragment complementation, a form of binding reporter, as detected with fluorescence intensity signals by Protein-fragment Complementation technology.Data from the assay component OT_AR_ARSRC1_0480 was analyzed into 1 assay endpoint. This assay endpoint, OT_AR_ARSRC1_0480, was analyzed in the positive analysis fitting direction relative to DMSO as the negative control and baseline of activity. Using a type of binding reporter, measures of receptor for gain-of-signal activity can be used to understand the binding at the pathway-level as they relate to the gene AR. Furthermore, this assay endpoint can be referred to as a primary readout, because the performed assay has only produced 1 assay endpoint. To generalize the intended target to other relatable targets, this assay endpoint is annotated to the nuclear receptor intended target family, where the subfamily is steroidal.
# Protein-fragment complementation assay, or PCA, is a method for the identification and quantification of protein-protein interactions. In the PCA, the proteins of interest ("bait" and "prey") are each covalently linked to fragments of a third protein (e.g. DHFR, which acts as a "reporter"). Interaction between the bait and the prey proteins brings the fragments of the reporter protein in close proximity to allow them to form a functional reporter protein whose activity can be measured. The OT AR / SRC-1 assay assessed androgen receptor chemical interactions using a rapidly maturing, intensely fluorescent mutant of YFP known as Venus, rationally dissected into two separate fragments. […] Fusion constructs were transfected into HEK293T cells with a (Gly4Ser)2 linker between the AR/SRC-1 and YFP fragment genes to facilitate complementation when interacting proteins bring fragments into close proximity. The construct is stably expressed in HEK293T cells. […] Images were acquired on an Evotec Opera at 2 wavelengths (488 and 635nm), and the ratio of fluorescence in the nucleus relative to fluorescence in the cytoplasm (N/C Ratio) in the 488nm channel was calculated for a minimum of 400 cells per image. Both agonists and antagonists of the AR receptor induce nuclear translocation to varying degrees. […] The OT AR/SRC-1 assay was also run for 16 hours (see description for OT_AR_ARSRC1_0960).
# Sequence of Androgen Receptor/SRC-1 Co-activator, AR (gene 367) (P10275 whole entry, looked up): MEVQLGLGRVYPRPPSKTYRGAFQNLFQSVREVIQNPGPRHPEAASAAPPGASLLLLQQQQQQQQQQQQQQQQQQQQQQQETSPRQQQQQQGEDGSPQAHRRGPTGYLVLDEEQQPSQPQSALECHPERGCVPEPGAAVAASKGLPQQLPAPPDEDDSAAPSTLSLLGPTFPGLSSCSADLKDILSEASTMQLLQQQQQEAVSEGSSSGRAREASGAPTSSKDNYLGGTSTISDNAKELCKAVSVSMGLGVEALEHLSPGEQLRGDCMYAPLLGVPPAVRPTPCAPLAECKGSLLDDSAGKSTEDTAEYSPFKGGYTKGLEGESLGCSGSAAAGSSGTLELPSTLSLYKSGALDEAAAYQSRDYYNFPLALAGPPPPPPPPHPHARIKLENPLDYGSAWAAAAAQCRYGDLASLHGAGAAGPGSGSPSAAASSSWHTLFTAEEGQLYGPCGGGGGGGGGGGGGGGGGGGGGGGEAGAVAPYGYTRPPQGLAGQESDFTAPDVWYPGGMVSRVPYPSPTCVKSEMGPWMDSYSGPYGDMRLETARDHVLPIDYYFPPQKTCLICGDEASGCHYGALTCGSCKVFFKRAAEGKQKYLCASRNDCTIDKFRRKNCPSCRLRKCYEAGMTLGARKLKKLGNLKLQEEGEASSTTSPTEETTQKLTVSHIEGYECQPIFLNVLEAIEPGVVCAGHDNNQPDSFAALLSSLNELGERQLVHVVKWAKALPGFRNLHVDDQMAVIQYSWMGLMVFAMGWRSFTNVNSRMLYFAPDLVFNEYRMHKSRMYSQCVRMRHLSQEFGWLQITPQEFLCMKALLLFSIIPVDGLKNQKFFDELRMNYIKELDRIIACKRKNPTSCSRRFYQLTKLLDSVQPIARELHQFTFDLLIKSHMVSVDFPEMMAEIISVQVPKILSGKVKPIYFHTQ
SMILES,outcome,AC50
c1cc2ccc3cccc4ccc(c1)c2c34,inactive,–
NS(=O)(=O)C(F)(F)C(F)(F)C(F)(F)C(F)(F)C(F)(F)C(F)(F)C(F)(F)C(F)(F)F,inactive,–
CCCCCCCCOC(=O)c1ccccc1C(=O)OCCCCCCCC,inactive,–
CCOC(=O)C(O)(c1ccc(Cl)cc1)c1ccc(Cl)cc1,–,66.7 µM (active)
O=C(N[C@H]1CN2CCC1CC2)c1cc2ccoc2cn1,inactive,–
C=CC(=O)NCNC(=O)C=C,inactive,–
CCNc1nc(NC(C)C)nc(SC)n1,inactive,–
O=C(NC(=O)c1c(F)cccc1F)Nc1cc(Cl)c(OC(F)(F)C(F)F)c(Cl)c1,inactive,–
CC1=C2C[C@H]3[C@@H](CC=C4C[C@@H](O)CC[C@@]43C)[C@@H]2CC[C@]12O[C@@H]1C[C@H](C)CN[C@H]1[C@H]2C,inactive,–
Cc1ccccc1CO[C@@H]1C[C@@]2(C(C)C)CC[C@]1(C)O2,inactive,–
c1ccc(-c2ccccc2)cc1,inactive,–
CCC(=O)O[C@H]1CC[C@H]2[C@@H]3CCC4=CC(=O)CC[C@]4(C)[C@H]3CC[C@]12C,–,29.9 nM (active) [middle of 6 runs]
